According to ChEMBL document CHEMBL1961873, “Compounds: GSK PKIS; Assays: Nanosyn kinase panel” (2012):
Several values for one entry are separate records, joined by “and”; a condition that tells them apart may be missing. Identical values can stand only once.

What was measured:
[1] = biological target: T1, 3-phosphoinositide-dependent protein kinase 1 (Homo sapiens) (UniProt O15530); conditions: at 0.1 µM;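 note: values are mean inhibition of PDK1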
T1 sequence (whole entry): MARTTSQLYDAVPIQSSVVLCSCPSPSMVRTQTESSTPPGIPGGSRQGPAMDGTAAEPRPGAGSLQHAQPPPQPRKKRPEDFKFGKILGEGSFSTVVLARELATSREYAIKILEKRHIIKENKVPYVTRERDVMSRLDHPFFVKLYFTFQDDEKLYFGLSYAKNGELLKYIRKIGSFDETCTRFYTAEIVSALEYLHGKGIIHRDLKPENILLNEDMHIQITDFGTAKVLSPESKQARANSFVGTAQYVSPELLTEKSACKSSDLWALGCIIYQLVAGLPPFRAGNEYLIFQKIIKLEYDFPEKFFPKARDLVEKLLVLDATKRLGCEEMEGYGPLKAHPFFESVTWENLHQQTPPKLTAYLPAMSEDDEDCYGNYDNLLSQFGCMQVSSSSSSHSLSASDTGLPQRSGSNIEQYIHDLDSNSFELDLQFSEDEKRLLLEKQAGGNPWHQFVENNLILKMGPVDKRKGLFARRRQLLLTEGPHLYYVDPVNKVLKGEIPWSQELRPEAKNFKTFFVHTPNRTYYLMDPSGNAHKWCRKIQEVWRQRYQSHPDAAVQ

[2] = biological target: cAMP-dependent protein kinase catalytic subunit alpha (Homo sapiens) (UniProt P17612); conditions: at 0.1 µM
[3] = biological target: cAMP-dependent protein kinase catalytic subunit alpha (Homo sapiens) (UniProt P17612); conditions: at 1 µM
[4] = biological target: Protein kinase C alpha type (Homo sapiens) (UniProt P17252); conditions: at 0.1 µM
[5] = biological target: Protein kinase C alpha type (Homo sapiens) (UniProt P17252); conditions: at 1 µM
[6] = biological target: Protein kinase C beta type (Homo sapiens) (UniProt P05771); conditions: at 0.1 µM
Sequence of Protein kinase C beta type (Homo sapiens) (P05771 2-671 limits assumed): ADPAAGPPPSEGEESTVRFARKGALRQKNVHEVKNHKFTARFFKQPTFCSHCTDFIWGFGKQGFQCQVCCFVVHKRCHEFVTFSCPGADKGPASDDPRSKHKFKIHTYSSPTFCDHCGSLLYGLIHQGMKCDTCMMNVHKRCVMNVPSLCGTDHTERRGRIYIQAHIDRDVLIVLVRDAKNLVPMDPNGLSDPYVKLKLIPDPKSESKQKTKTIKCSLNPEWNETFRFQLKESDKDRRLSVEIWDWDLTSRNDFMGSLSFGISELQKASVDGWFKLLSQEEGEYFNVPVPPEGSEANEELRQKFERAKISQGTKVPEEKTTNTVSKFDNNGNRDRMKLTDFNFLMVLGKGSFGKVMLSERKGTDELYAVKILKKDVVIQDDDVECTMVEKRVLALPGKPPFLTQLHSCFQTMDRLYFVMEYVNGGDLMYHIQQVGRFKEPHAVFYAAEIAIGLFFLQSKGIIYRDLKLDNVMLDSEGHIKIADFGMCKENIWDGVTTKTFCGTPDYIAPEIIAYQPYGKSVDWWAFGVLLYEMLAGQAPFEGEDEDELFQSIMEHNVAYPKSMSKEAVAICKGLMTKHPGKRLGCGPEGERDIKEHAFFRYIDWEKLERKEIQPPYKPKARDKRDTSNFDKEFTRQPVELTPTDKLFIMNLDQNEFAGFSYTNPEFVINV

[7] = biological target: Protein kinase C beta type (Homo sapiens) (UniProt P05771); conditions: at 1 µM
[8] = biological target: Protein kinase C eta type (Homo sapiens) (UniProt P24723); conditions: at 0.1 µM
Sequence of Protein kinase C eta type (Homo sapiens) (P24723 whole entry): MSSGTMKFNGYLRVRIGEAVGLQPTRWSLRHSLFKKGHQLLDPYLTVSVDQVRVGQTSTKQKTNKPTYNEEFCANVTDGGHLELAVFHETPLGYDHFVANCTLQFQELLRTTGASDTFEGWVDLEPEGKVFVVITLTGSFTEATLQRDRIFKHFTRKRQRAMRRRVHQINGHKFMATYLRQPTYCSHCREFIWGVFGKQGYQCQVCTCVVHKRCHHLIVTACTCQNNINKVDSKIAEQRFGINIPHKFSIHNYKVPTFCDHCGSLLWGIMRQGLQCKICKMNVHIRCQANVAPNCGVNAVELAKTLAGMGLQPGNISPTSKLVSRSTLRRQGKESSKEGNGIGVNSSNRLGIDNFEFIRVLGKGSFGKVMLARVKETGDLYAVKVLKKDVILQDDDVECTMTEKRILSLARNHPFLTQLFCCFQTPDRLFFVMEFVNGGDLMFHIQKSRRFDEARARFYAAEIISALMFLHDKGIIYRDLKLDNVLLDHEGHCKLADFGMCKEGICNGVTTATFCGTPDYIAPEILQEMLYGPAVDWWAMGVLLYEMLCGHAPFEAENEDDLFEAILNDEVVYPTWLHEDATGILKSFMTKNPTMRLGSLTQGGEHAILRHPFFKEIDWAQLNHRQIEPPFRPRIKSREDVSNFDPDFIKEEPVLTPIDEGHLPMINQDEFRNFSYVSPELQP

[9] = biological target: Protein kinase C eta type (Homo sapiens) (UniProt P24723); conditions: at 1 µM
[10] = biological target: Protein kinase C gamma type (Homo sapiens) (UniProt P05129); conditions: at 0.1 µM
[11] = biological target: Protein kinase C gamma type (Homo sapiens) (UniProt P05129); conditions: at 1 µM
[12] = biological target: T2, Protein kinase C iota type (Homo sapiens) (UniProt P41743); conditions: at 0.1 µM
T2 sequence (whole entry): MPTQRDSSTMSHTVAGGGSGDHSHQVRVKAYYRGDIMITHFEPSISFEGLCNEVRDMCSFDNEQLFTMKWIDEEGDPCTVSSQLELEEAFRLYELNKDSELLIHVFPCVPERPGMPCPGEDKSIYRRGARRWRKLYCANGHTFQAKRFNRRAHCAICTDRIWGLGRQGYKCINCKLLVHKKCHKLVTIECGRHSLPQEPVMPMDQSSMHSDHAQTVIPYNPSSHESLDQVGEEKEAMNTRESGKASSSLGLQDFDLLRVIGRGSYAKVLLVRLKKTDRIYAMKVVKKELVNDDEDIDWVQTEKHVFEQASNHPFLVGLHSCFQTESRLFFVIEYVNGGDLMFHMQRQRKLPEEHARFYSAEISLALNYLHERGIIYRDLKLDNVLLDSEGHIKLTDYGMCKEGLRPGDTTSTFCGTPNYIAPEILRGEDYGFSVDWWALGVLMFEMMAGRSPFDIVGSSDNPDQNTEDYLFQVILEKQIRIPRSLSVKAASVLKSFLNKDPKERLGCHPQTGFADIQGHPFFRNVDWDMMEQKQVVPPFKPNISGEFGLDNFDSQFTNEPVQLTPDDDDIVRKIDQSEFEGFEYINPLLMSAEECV

[13] = biological target: T2, Protein kinase C iota type (Homo sapiens); conditions: at 1 µM
[14] = biological target: Protein kinase C theta type (Homo sapiens) (UniProt Q04759); conditions: at 0.1 µM
Sequence of Protein kinase C theta type (Homo sapiens) (Q04759 whole entry, looked up): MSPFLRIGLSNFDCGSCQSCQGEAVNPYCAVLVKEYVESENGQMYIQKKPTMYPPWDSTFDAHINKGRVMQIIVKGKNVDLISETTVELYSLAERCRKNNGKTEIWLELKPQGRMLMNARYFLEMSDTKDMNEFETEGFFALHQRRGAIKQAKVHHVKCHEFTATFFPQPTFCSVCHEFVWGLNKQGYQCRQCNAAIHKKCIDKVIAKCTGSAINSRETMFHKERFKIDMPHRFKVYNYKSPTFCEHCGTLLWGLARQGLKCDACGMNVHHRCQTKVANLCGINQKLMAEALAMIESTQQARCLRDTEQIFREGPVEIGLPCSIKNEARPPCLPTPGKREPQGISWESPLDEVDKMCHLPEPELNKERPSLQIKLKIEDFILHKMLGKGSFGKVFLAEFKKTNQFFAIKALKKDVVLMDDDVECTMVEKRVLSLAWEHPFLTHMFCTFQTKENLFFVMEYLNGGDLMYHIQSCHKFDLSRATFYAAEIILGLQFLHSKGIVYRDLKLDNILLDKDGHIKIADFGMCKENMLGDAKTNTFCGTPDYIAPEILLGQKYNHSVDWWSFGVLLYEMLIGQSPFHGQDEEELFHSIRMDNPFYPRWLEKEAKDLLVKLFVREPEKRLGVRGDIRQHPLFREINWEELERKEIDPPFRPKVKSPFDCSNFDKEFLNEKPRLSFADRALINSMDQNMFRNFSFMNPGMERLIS

[15] = biological target: Protein kinase C theta type (Homo sapiens) (UniProt Q04759); conditions: at 1 µM
[16] = biological target: Protein kinase C beta type (Homo sapiens) (UniProt P05771); conditions: at 0.1 µM; remark: listed apart in the source
[17] = biological target: Protein kinase C beta type (Homo sapiens) (UniProt P05771); conditions: at 1 µM; remark: listed apart in the source
[18] = biological target: T3, Serine/threonine-protein kinase D1 (Homo sapiens) (UniProt Q15139); conditions: at 0.1 µM
T3 sequence (whole entry): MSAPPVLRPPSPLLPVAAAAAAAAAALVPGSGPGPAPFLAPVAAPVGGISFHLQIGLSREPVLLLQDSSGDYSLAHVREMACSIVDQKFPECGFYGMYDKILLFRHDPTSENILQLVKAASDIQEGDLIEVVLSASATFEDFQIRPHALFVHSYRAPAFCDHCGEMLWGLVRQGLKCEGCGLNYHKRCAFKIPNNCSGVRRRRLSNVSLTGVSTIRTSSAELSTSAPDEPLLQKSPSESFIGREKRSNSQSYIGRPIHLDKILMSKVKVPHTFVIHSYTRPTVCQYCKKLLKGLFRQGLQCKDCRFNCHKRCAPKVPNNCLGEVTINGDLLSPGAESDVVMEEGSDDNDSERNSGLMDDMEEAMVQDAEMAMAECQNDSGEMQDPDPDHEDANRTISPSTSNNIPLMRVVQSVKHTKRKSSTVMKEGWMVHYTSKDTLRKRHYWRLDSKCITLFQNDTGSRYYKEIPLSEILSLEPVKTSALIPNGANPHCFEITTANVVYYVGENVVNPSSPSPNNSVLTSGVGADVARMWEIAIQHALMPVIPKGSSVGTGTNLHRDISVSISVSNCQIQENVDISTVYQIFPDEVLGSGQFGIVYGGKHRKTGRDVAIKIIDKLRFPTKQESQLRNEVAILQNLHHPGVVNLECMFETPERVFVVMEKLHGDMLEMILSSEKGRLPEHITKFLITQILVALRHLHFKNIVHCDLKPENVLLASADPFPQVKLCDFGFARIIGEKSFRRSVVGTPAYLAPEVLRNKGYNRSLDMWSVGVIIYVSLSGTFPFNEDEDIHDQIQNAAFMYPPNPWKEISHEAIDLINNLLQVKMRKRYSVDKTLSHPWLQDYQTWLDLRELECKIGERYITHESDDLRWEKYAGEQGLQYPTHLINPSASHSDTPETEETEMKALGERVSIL

[19] = biological target: T3, Serine/threonine-protein kinase D1 (Homo sapiens); conditions: at 1 µM
[20] = biological target: T4, Serine/threonine-protein kinase D2 (Homo sapiens) (UniProt Q9BZL6); conditions: at 0.1 µM;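 note: reported percent inhibition values are means, part of the GSK PKIS kinase panel screen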
T4 sequence (whole entry): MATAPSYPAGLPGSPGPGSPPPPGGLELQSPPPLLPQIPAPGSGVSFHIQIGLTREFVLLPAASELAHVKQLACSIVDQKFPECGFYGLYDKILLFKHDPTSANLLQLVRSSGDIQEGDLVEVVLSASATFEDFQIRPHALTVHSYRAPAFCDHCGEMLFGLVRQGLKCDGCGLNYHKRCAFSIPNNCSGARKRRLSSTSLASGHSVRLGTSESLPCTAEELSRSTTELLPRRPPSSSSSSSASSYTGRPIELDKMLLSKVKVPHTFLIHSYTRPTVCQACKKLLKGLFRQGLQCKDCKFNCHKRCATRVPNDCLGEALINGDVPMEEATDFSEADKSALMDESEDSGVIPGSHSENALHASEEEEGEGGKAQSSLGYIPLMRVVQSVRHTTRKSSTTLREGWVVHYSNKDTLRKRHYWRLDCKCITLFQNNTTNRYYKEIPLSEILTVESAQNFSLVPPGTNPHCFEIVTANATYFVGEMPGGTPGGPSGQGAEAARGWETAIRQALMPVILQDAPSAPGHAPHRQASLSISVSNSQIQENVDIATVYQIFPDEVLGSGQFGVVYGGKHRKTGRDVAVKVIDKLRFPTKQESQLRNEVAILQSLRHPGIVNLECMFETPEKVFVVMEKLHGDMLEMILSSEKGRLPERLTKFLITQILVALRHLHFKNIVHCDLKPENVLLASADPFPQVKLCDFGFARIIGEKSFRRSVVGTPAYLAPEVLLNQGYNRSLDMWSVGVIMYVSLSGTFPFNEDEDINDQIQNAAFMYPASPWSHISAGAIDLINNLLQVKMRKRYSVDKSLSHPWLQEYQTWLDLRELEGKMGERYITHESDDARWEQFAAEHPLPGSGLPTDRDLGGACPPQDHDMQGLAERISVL

| Structure (SMILES) | inhibition [1] | inhibition [2] | inhibition [3] | inhibition [4] | inhibition [5] | inhibition [6] | inhibition [7] | inhibition [8] | inhibition [9] | inhibition [10] | inhibition [11] | inhibition [12] | inhibition [13] | inhibition [14] | inhibition [15] | inhibition [16] | inhibition [17] | inhibition [18] | inhibition [19] | inhibition [20] |
| --- | --- | --- | --- | --- | --- | --- | --- | --- | --- | --- | --- | --- | --- | --- | --- | --- | --- | --- | --- | --- |
| c1cnn2ncc(-c3ccnc(NCCCN4CCOCC4)n3)c2c1 | 1.41% | 2.68% | 5.3% | 0.87% | 2.26% | 2.73% | 5.57% | 3.67% | 2.05% | 3.52% | 4.8% | 0.92% | 4.4% | 2.07% | 2.41% | 1.96% | 3.47% | 2.81% | 5.95% | 3.62% |
| O=C(Nc1n[nH]c2nnc(-c3cccnc3)cc12)C1CC1 | -0.25% | -0.44% | 0.38% | -0.19% | 2.33% | -0.7% | 0.6% | -1.43% | 2.91% | -0.5% | 2.11% | -0.5% | -0.56% | -0.08% | 0.79% | 0.49% | 3.21% | -0.5% | 0.81% | -1.06% |
| COc1cc(N2CCN(C(C)C)CC2)ccc1Nc1nc(Nc2cccc(F)c2C(=O)O)c2cc[nH]c2n1 | 2.24% | 1.49% | 2.03% | 1.38% | 2.23% | -0.07% | 3.07% | 2.71% | 4.16% | 1.77% | 5.49% | 0.72% | 0.65% | 2.48% | 3.08% | 1.66% | 2.08% | 3.89% | 6.58% | 3.65% |
| CS(=O)(=O)CCNCc1ccoc1-c1ccc2ncnc(Nc3ccc(OCc4ccccc4)cc3)c2c1 | 1.23% | 1.55% | 1.02% | -0.16% | 0.23% | -0.13% | -4.5% | 1.81% | -0.91% | 0.57% | 0.87% | 0.27% | -1.03% | -0.2% | 0.08% | -0.23% | 0.72% | 1.6% | 2.33% | 1.46% |
| O=C(O[C@H]1CN[C@H](C#Cc2cc3ncnc(Nc4ccc5c(cnn5Cc5ccccc5)c4)c3s2)C1)N1CCOCC1 | -1.36% | 0.31% | 1.15% | 0.54% | -0.04% | -0.18% | -6.28% | -1.67% | -2.51% | 1.56% | 1.11% | -1.84% | -0.97% | -0.32% | -1.1% | -0.16% | -0.06% | 2.57% | 1.38% | 1.01% |
| COc1ccc2ncn(-c3cc(O[C@H](C)c4ccccc4C(F)(F)F)c(C(N)=O)s3)c2c1 | 0.59% | 0.69% | 0.52% | 0.07% | 0.04% | 0.44% | 1.04% | 1.89% | 1.45% | -2.52% | 3.02% | -1.03% | -0.45% | -0.16% | -0.58% | -0.24% | 0.08% | -0.46% | 0.62% | 2.18% |
| CS(=O)(=O)Nc1ccc(-c2cc(-c3ccccc3)cc(C(N)=O)c2N)cc1 | -0.56% | 0.69% | -0.07% | 0.46% | 1.59% | -0.05% | -0.92% | 1.6% | 1.53% | 1.15% | 1.39% | 1.17% | 1.73% | 0.69% | 0.71% | 0.99% | 1.98% | 1.67% | 1.98% | 0.22% |
| Nc1nonc1-c1nc2cnccc2n1C1CC1 | 2.07% and 2.38% | 5.45% and 2.09% | 36.2% and 35.9% | 1.78% and -0.98% | 15.7% and 16.9% | 45% and 47.9% | 68.3% and 74.8% | 45.9% and 49.3% | 88.8% and 90.8% | 3.3% and 3.29% | 16.4% and 14.8% | 1.95% and 3.2% | 14.8% and 15.6% | 8.24% and 7.85% | 38.7% and 40.1% | 7.25% and 6.7% | 31.2% and 31.3% | 4% and 0.29% | 22.3% and 23.2% | 4% and 0.3% |
| COc1cc(N2CCN(C(C)C)CC2)ccc1Nc1nc(Nc2cccc3ncccc23)c2cc[nH]c2n1 | -0.4% | 0.01% | 0.68% | -0.39% | 1.71% | -0.38% | 2.34% | -2.11% | -3.36% | -0.77% | 0.74% | -0.08% | 0.58% | -0.84% | -1.07% | -0.21% | 0.45% | -0.17% | 3.6% | 0.68% |
| Cc1nnc(-c2cccc(-c3ccc(C(=O)NCC4CC4)cc3)c2)o1 | 2.18% | 1.83% | 2.07% | 0.65% | 1.45% | 2.27% | 3.52% | 3.46% | 6.75% | 1.76% | 5.25% | 2.19% | 1.94% | 3.27% | 5.18% | 1.13% | 2.65% | 4.9% | 9.11% | 5.08% |
